# Source: PubChem BioAssay (EPA / NIEHS)
# Calls of active or inactive are those of the source. The calls were made as follows: active = hit-call score of the fitted dose curve at least 0.9, where 1 is the maximum; inactive = score below 0.9. Peptide text beside a SMILES is read from it.
# Columns and labels:
# [1] = ATG_CRE_CIS: Attagene CIS-FACTORIAL HepG2 Assay for human cAMP Responsive Element (CRE) binding protein 3 (AID 2282926); conditions: HepG2 CRE cis-reporter, Attagene multiplexed mRNA; actives raise or lower the signal
# In short: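 Readout: fluorescently labelled reporter transcripts resolved by capillary electrophoresis after RT-PCR, taken 24 h post-dosing in transfected HepG2. Endogenous transcription factor activity drives each cis-element reporter; gain or loss of signal fitted relative to DMSO control.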
# [2] = biological target: CCAAT/enhancer-binding protein beta (Homo sapiens) (UniProt P17676); assay: ATG_C_EBP_CIS: Attagene CIS-FACTORIAL HepG2 Assay for human CCAAT/Enhancer Binding Protein (C/EBP) beta (AID 2282927); conditions: HepG2 Attagene cis-factorial transcription factor reporter; actives raise or lower the signal
# In short: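 RT-PCR/capillary electrophoresis fluorescence of reporter mRNA, 24 h post-dose, in HepG2 cells carrying transfected cis-promoter reporter units. Bidirectional curve fitting against DMSO baseline captures gain or loss of signal.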
# [3] = ATG_CMV_CIS: Attagene CIS-FACTORIAL HepG2 Assay for human CMV (Internal Marker) (AID 2282928); conditions: HepG2 CMV promoter reporter, transcription factor profiling; actives raise or lower the signal;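 also: endpoint acts as a background internal control marker rather than a target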
# In short: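 24 h chemical treatment, HepG2 with transient multi-reporter transfection; RNA → oligo(dT) RT → PCR → 6-FAM extension → HpaI digest → CE fluorescence. Bidirectional fit, DMSO negative control.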
# [4] = ATG_DR4_LXR_CIS: Attagene CIS-FACTORIAL HepG2 Assay for human Liver X Receptor (LXR), DR4 submotif (AID 2282929); conditions: HepG2 Attagene DR4 cis-reporter, mRNA transcription; actives raise or lower the signal
# In short: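 The endpoint is DR4-element-driven reporter transcripts after 24 h chemical exposure of transfected HepG2 cells. These were measured via RT-PCR and capillary electrophoresis, and gain or loss of signal was fitted relative to DMSO controls.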
# [5] = ATG_AP_1_CIS: Attagene CIS-FACTORIAL HepG2 Assay for human Activator Protein 1 (AP-1) (AID 2282931); conditions: HepG2 Attagene cis-factorial AP-1 reporter mRNA; actives raise or lower the signal
# In short: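 Readout is reporter transcript level from endogenous transcription factor activity, quantified by RT-PCR with fluorescent primer extension and capillary electrophoresis. Transiently transfected HepG2 cells, 24 h exposure. Curves fitted both directions versus DMSO.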
# [6] = ATG_AP_2_CIS: Attagene CIS-FACTORIAL HepG2 Assay for human Activator Protein 2 (AP-2) (AID 2282932); conditions: HepG2 AP-2 cis-reporter, Attagene transcription factor profiling; actives raise or lower the signal
# In short: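 Cells (HepG2) transfected with promoter-driven reporter constructs, treated 24 h. Total RNA reverse-transcribed, reporter cDNA PCR-amplified, FAM-labelled by primer extension, digested, resolved by capillary electrophoresis. Activity fitted both directions versus DMSO.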
# [7] = biological target: Retinoic acid receptor alpha (Homo sapiens) (UniProt P10276); assay: ATG_DR5_RAR_CIS: Attagene CIS-FACTORIAL HepG2 Assay for human Retinoic Acid Receptor Alpha (RARE), DR5 submotif (AID 2282934); conditions: HepG2 Attagene cis-factorial RARE DR5 reporter, mRNA; actives raise or lower the signal;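 as to AC50: reporter responds to endogenous RAR alpha beta and gamma in HepG2 not RARA alone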
# In short: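 HepG2 cells transiently transfected with multiplexed reporter units under cis (DR5 RARE) promoters, so endogenous transcription factor activity is measured. After 24 h compound exposure, reporter mRNA is quantified by RT-PCR with fluorescent labelling and capillary electrophoresis; bidirectional fitting versus DMSO.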
# [8] = biological target: Aryl hydrocarbon receptor (Homo sapiens) (UniProt P35869); assay: ATG_Ahr_CIS: Attagene CIS-FACTORIAL HepG2 Assay for human Aryl Hydrocarbon Receptor (Ahr) (AID 2282930); conditions: HepG2 AhR cis-factorial reporter transcription; actives raise or lower the signal
# In short: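 HepG2 cells transiently transfected with cis-element-driven multiplexed reporter transcription units; endogenous transcription factor activity measured as reporter mRNA 24 h after dosing. RT-PCR, 6-FAM labelling, HpaI digestion, capillary electrophoresis; bidirectional fitting versus DMSO baseline.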
# [9] = ATG_BRE_CIS: Attagene CIS-FACTORIAL HepG2 Assay for human Bone Morphogenetic Protein (BMP) Response Element (BRE) (AID 2282933); conditions: HepG2 BMP response element reporter, Attagene transcription factor profiling; actives raise or lower the signal
# In short: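 Read-out: reporter mRNA induction quantified by RT-PCR and capillary electrophoresis after 24 h chemical exposure of transfected HepG2 cells. Endogenous factor activity on the BMP response element; gain or loss fitted against DMSO baseline.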
# Sequence of Aryl hydrocarbon receptor (Homo sapiens) (P35869 whole entry, looked up): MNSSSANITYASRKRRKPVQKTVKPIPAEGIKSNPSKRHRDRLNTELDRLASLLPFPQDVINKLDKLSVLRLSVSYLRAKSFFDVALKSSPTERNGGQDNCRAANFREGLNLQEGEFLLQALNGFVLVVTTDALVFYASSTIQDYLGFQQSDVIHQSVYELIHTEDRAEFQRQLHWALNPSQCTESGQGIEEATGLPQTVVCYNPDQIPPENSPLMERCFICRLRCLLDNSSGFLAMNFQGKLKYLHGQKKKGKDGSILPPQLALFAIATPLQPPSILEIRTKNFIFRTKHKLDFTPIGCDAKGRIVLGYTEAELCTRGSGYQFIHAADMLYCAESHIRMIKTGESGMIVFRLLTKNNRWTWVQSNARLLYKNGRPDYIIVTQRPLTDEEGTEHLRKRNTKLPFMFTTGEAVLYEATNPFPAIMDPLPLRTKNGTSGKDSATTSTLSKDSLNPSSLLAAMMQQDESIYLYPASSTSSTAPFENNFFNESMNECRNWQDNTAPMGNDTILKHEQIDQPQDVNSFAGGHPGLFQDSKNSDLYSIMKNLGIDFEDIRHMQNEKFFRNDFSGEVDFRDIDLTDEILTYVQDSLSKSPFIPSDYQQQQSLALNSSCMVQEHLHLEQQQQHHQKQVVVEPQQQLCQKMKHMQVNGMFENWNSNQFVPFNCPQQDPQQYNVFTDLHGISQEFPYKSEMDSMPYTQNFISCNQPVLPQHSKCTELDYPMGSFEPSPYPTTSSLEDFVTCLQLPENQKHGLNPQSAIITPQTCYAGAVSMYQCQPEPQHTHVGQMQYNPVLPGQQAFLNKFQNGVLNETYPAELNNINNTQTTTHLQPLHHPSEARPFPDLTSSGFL
# Sequence of CCAAT/enhancer-binding protein beta (Homo sapiens) (P17676 whole entry, looked up): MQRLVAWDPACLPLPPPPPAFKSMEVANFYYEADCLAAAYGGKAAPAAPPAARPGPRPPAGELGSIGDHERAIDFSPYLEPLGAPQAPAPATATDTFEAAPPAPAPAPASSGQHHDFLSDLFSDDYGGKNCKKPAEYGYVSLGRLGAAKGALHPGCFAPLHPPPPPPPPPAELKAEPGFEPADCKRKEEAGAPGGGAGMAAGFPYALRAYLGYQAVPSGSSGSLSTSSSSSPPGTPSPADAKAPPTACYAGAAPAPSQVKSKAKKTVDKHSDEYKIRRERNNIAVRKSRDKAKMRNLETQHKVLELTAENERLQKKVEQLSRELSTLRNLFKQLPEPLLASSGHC
# Sequence of Retinoic acid receptor alpha (Homo sapiens) (P10276 whole entry, looked up): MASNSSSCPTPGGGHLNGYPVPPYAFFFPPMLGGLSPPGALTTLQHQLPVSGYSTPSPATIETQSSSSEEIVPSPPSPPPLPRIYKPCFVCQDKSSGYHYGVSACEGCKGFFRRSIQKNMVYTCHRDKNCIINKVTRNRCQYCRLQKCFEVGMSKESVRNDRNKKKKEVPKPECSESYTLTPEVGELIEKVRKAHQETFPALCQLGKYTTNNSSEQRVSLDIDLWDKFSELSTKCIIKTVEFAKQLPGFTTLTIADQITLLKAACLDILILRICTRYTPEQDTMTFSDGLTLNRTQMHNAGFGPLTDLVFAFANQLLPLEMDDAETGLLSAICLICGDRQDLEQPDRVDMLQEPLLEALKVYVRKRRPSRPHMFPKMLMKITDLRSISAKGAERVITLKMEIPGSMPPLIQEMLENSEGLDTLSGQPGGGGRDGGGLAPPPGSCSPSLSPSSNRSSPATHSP
smiles,measurement,setting,value
C=C(C)OC(C)=O,outcome,[1],inactive
same,outcome,[2],inactive
same,outcome,[3],inactive
same,outcome,[4],inactive
same,outcome,[5],inactive
same,outcome,[6],inactive
same,outcome,[7],inactive
CC/C=C\C/C=C\C/C=C\CCCCCCCC(=O)OC,outcome,[1],inactive
same,outcome,[2],inactive
same,outcome,[3],inactive
same,AC50,[4],71.1 µM (active)
same,AC50,[8],47.6 µM (active)
same,AC50,[5],70.6 µM (active)
same,AC50,[6],100 µM (active)
same,AC50,[7],100 µM (active)
N#Cc1ccc(C(c2ccc(C#N)cc2)n2cncn2)cc1,outcome,[1],inactive
same,outcome,[2],inactive
same,outcome,[3],inactive
same,outcome,[4],inactive
same,outcome,[8],inactive
same,outcome,[5],inactive
same,outcome,[6],inactive
same,outcome,[9],inactive
same,outcome,[7],inactive
CCN1CN(CC)CN(CC)C1,AC50,[1],162 µM (active)
same,AC50,[2],175 µM (active)
same,AC50,[3],140 µM (active)
same,AC50,[4],139 µM (active)
same,outcome,[5],inactive
same,outcome,[6],inactive
same,outcome,[9],inactive
same,outcome,[7],inactive
CC=CC(=O)OCC(C)C,outcome,[1],inactive
same,outcome,[2],inactive
same,outcome,[3],inactive
same,outcome,[8],inactive
same,outcome,[5],inactive
same,outcome,[6],inactive
same,outcome,[7],inactive
CCCC(C)C(=O)OCC (centres undefined),outcome,[1],inactive
same,outcome,[2],inactive
same,outcome,[3],inactive
same,outcome,[4],inactive
same,outcome,[8],inactive
same,outcome,[5],inactive
same,outcome,[6],inactive
same,outcome,[9],inactive
same,outcome,[7],inactive
C[Si](C)(C)N[Si](C)(C)C,outcome,[1],inactive
same,outcome,[2],inactive
same,outcome,[3],inactive
same,outcome,[4],inactive
same,outcome,[8],inactive
same,outcome,[5],inactive
same,outcome,[6],inactive
same,outcome,[9],inactive
same,outcome,[7],inactive
C=CCCCCCCCCC=O,outcome,[1],inactive
same,outcome,[2],inactive
same,outcome,[3],inactive
same,outcome,[4],inactive
same,outcome,[8],inactive
same,outcome,[5],inactive
same,outcome,[6],inactive
same,outcome,[9],inactive
same,outcome,[7],inactive
NC(=O)Nc1ccccc1,outcome,[1],inactive
same,outcome,[2],inactive
same,outcome,[3],inactive
same,outcome,[5],inactive
same,outcome,[9],inactive
same,outcome,[7],inactive
Clc1cc(Cl)c(Cl)c(Cl)c1Cl,outcome,[1],inactive
same,outcome,[2],inactive
same,AC50,[3],50.7 µM (active)
same,outcome,[4],inactive
same,outcome,[8],inactive
same,outcome,[5],inactive
same,outcome,[6],inactive
same,outcome,[9],inactive
same,outcome,[7],inactive
COC(=O)c1ccc(C(=O)OC)c(C(=O)OC)c1,outcome,[1],inactive
same,outcome,[2],inactive
same,outcome,[4],inactive
same,outcome,[8],inactive
same,outcome,[5],inactive
same,outcome,[6],inactive
same,outcome,[9],inactive
same,outcome,[7],inactive
Nc1ccc(C(=O)OCCCOC(=O)c2ccc(N)cc2)cc1,outcome,[1],inactive
same,outcome,[2],inactive
same,outcome,[3],inactive
same,outcome,[4],inactive
same,outcome,[5],inactive
same,outcome,[6],inactive
same,outcome,[9],inactive
same,outcome,[7],inactive
C=CC(=O)OCCCCCCCC(C)C,AC50,[1],77.2 µM (active)
same,AC50,[2],63.1 µM (active)
same,outcome,[3],inactive
same,AC50,[4],160 µM (active)
same,outcome,[8],inactive
same,outcome,[5],inactive
same,outcome,[6],inactive
same,outcome,[9],inactive
same,AC50,[7],70.5 µM (active)
CCCCOCC(C)O (centres undefined),outcome,[1],inactive
same,outcome,[2],inactive
same,outcome,[3],inactive
same,outcome,[4],inactive
same,outcome,[8],inactive
same,outcome,[5],inactive
same,outcome,[6],inactive
same,outcome,[9],inactive
same,outcome,[7],inactive
CCC[Si](OC)(OC)OC,outcome,[1],inactive
same,outcome,[2],inactive
same,outcome,[3],inactive
same,outcome,[4],inactive
same,outcome,[8],inactive
same,outcome,[5],inactive
same,outcome,[6],inactive
same,outcome,[7],inactive
O=C(O)/C=C/c1ccccc1,outcome,[1],inactive
same,outcome,[2],inactive
same,outcome,[3],inactive
same,outcome,[4],inactive
same,outcome,[8],inactive
same,outcome,[5],inactive
same,outcome,[7],inactive
CCc1cccc(C)c1N(C(=O)CS(=O)(=O)O)C(C)COC (centres undefined),outcome,[1],inactive
same,outcome,[2],inactive
same,outcome,[4],inactive
same,outcome,[8],inactive
same,outcome,[5],inactive
same,outcome,[6],inactive
same,outcome,[9],inactive
same,outcome,[7],inactive
COCC(=O)O,outcome,[1],inactive
same,outcome,[2],inactive
same,outcome,[3],inactive
same,outcome,[4],inactive
same,outcome,[5],inactive
same,outcome,[6],inactive
same,outcome,[9],inactive
same,outcome,[7],inactive
N#CC1(N)CCCCC1,outcome,[1],inactive
same,outcome,[2],inactive
same,outcome,[3],inactive
same,outcome,[4],inactive
same,outcome,[8],inactive
same,outcome,[5],inactive
same,outcome,[6],inactive
same,outcome,[9],inactive
same,outcome,[7],inactive
CCCCCCCCCCCC(C)=O,outcome,[1],inactive
same,outcome,[2],inactive
same,AC50,[3],124 µM (active)
same,AC50,[4],136 µM (active)
same,AC50,[5],72.7 µM (active)
same,AC50,[6],153 µM (active)
same,outcome,[9],inactive
same,AC50,[7],69.4 µM (active)
CCOC(=O)C1=NN(c2ccc(Cl)cc2Cl)C(C)(C(=O)OCC)C1 (centres undefined),outcome,[1],inactive
same,outcome,[2],inactive
same,outcome,[4],inactive
same,outcome,[8],inactive
same,AC50,[5],164 µM (active)
same,outcome,[6],inactive
same,outcome,[9],inactive
same,outcome,[7],inactive
O=C(O[C@@H]1Cc2c(O)cc(O)cc2O[C@@H]1c1cc(O)c(O)c(O)c1)c1cc(O)c(O)c(O)c1,outcome,[1],inactive
same,outcome,[2],inactive
same,AC50,[3],20.8 µM (active)
same,outcome,[4],inactive
same,outcome,[8],inactive
same,AC50,[5],72.5 µM (active)
same,outcome,[6],inactive
same,AC50,[9],3.86 µM (active)
same,outcome,[7],inactive
CCC(C)C(=O)OCCc1ccccc1 (centres undefined),outcome,[1],inactive
same,outcome,[2],inactive
same,outcome,[3],inactive
same,outcome,[4],inactive
same,outcome,[8],inactive
same,outcome,[5],inactive
same,outcome,[6],inactive
same,outcome,[9],inactive
same,outcome,[7],inactive
COC(=O)[C@H](Cc1ccccc1)NC(=O)[C@@H](N)CC(=O)O (H-Asp-Phe-OMe),outcome,[1],inactive
same,outcome,[2],inactive
same,outcome,[3],inactive
same,outcome,[4],inactive
same,outcome,[8],inactive
same,outcome,[5],inactive
same,outcome,[9],inactive
same,outcome,[7],inactive
CCCCCCCCC(CO)CCCCCC (centres undefined),AC50,[1],100 µM (active)
same,outcome,[2],inactive
same,AC50,[3],8.41 µM (active)
same,AC50,[4],53 µM (active)
same,outcome,[5],inactive
same,outcome,[6],inactive
same,outcome,[9],inactive
same,outcome,[7],inactive
Cc1c(Cl)cccc1Cl,outcome,[1],inactive
same,outcome,[2],inactive
same,outcome,[3],inactive
same,outcome,[4],inactive
same,outcome,[8],inactive
same,outcome,[5],inactive
same,outcome,[6],inactive
same,outcome,[9],inactive
same,outcome,[7],inactive
